HCV inhibitor = qHTS Assay for Inhibitors of Hepatitis C Virus (HCV); Potency, µM (doses to about 41.8 µM), for the others: at the highest dose activity change, negative = inhibition, hits mostly inhibitors; Huh7.5.1 HCVcc-Cre infection, luciferase reporter, 44 h; AID 651820, 2012; 340,000 tested, 3.4% active
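Antiviral activity was scored by luciferase reporter output from cells infected with HCVcc-Cre (~0.5 moi) in presence of compound, 44 h infection period, cells seeded 1,000/well 4 h prior.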
Pf growth 48h = Primary qHTS for delayed death inhibitors of the malarial parasite plastid, 48 hour incubation; P. falciparum luciferase growth in erythrocytes, 48 h; Potency, µM (top dose mostly 28.7 µM), for the others: top-dose activity change, negative = inhibition, actives largely listed as inhibitors; 310,000 tested, 5.9% active
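Read-out is firefly luciferase luminescence from an integrated reporter in P. falciparum, so falling signal marks reduced parasite growth. Infected erythrocytes were at 2% hematocrit and 0.1% parasitemia (final) in Albumax-supplemented RPMI 1640.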
Pf growth 96h = Primary qHTS for delayed death inhibitors of the malarial parasite plastid, 96 hour incubation; Potency, µM (highest dose often 28.7 µM), without a hit: at the top dose activity change, negative = inhibition, actives largely listed as inhibitors; 320,000 tested, 6.9% active; P. falciparum luciferase reporter growth, 96 h; AID 504834, 2011
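P. falciparum expressing integrated firefly luciferase, in erythrocytes at 2% hematocrit, 0.05% parasitemia, incubated with compounds 96 h at 37 C, 5% CO2. Growth inhibition read as loss of luminescence; two-generation exposure targets delayed-death apicoplast inhibitors.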
AMA1-RON2 inh = qHTS for Inhibitors of AMA1-RON; Towards Development of Antimalarial Drug Lead: Primary Screen; 360,000 tested, 0.2% active; Potency, µM (highest dose often 58.2 µM), for inactives: at the highest dose activity change, negative = inhibition, hits mostly inhibitors; AlphaScreen AMA1-biotinylated RON2 peptide binding; Plasmodium falciparum AMA1 (3D7) - RON2 peptide interaction;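 note: 0% = vehicle wells and -100% = peptide control; nearly all actives have a fitted effect of over 45% in size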
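AMA1 (3D7) with his tag at 25 nM final met compounds first, then biotinylated RON2 peptide at 25 nM; detection used donor plus acceptor beads, 10 µg/mL apiece, read by AlphaScreen after 30 min at room temperature.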
Active calls of the source: *; ? = inconclusive; . = no result shown; [ ] = remark or other dose. Only some compounds are listed: those with a hit (about 11% of all), similar ones and a draw of the others. Calls come from the whole dose curve; as a rule, active = well fitted curve in the direction sought with a large enough effect; inconclusive = small, poorly fitted or top-dose-only effect, or another doubt; inactive = no such curve, though single readings can be large; an effect the other way counts as inactive or inconclusive. Unless noted, % is set by controls: 0 for no effect and ±100 for the full control effect; potency is the fitted concentration of half-maximal effect.

SMILES | HCV inhibitor | Pf growth 48h | Pf growth 96h | AMA1-RON2 inh
O=C(Nc1nc2ccccc2n1Cc1ccc(Cl)cc1)c1ccco1 | -14.7% | 11.7µM* | -20.0% | 108.1%
COc1ccc2nc(SCC(=O)N3CC(=O)Nc4ccccc43)c(C#N)cc2c1 | ? | . | ? | -3.1%
Nc1ncc(-c2ccc([N+](=O)[O-])cc2)cn1 | -5.8% | 41.7% | -91.2% | -14.7%
Cc1cccc(-c2cc3nc4c(c(N5CCCC(O)C5)n3n2)CCC4)c1 (centres undefined) | 7.08µM* | 6.57µM* | -30.9% | -7.1%
O=C(NCCCN1CCOCC1)c1ccc(-n2nc(C(F)(F)F)cc2-c2cccs2)cc1 | ? | 9.28µM* | . | -7.4%
CC/C(=N/NC(=O)c1ccc2c(c1)OCO2)c1ccccc1O | 3.16µM* | . | . | 29.7%
COc1ccccc1NS(=O)(=O)c1cccc(C(=O)N/N=C/c2c(CO)cnc(C)c2O)c1 | ? | 11.7µM* | ? | ?
COc1cc2cc(CN(CCc3cccc(C)c3)C(=S)NCCCN(C)C)c(=O)[nH]c2cc1OC | ? | 13.1µM* | 31.8% | -1.6%
COc1ccccc1NS(=O)(=O)c1cccc(C(=O)N/N=C(/C)c2ccc(-n3ccnc3)cc2)c1 | ? | . | . | 38.6%
O=C(c1ccccc1)c1n[nH]c(-c2ccccc2)cc1=O | -2.5% | 10.1% | 359.1% | -0.5%
CCOC(=O)/C(=N\Nc1cc(Cl)ccc1Cl)N1CCN(CC)CC1 | ? | ? | 3.29µM* | -5.3%
Cc1nnc(NS(=O)(=O)c2ccc(Br)cc2)s1 | 1.8% | 0.0% | ? | 11.4%
COc1ccc(Cl)cc1NC(=O)CN(C)CC(=O)Nc1ccc(C)cc1Br | ? | -21.3% | ? | 52.4%
COc1cccc(/C=C/c2nc(C#N)c(NCC(C)C)o2)c1 | ? | -22.3% | 41.5% | 0.0%
Cc1n(CC(O)COCc2ccccc2)c2ccccc2[n+]1C (centres undefined) | 13.7% | 9.28µM* | 3.29µM* | -0.5%
Sc1oc(-c2ccccc2)cc1C=Nc1ccccc1 | -9.0% | . | ? | -16.5%
CC1CC(=O)N(CC(=O)Nc2ccccc2F)c2ccccc2S1(=O)=O (centres undefined) | 15.2% | 13.2% | 2.7% | 8.3%
COc1ccc(N2CCN(S(=O)(=O)c3ccc(OC)c(C(=O)N4CCCCC4)c3)CC2)cc1 | 12.6µM* | -2.2% | 10.5% | -3.7%
COc1cc(NCc2ccccc2O)c2ncccc2c1 | -20.7% | ? | ? | 22.3%
O=C(CSc1nc(=O)n2ccccc2n1)N1CCCCCC1 | 26.0% | -21.0% | 2.6% | -2.0%
CCCOC(=O)C(C)n1cnc2scc(-c3ccc(C)cc3)c2c1=O (centres undefined) | 22.4µM* | ? | 46.2% | -4.6%
CC(=O)c1c(C)[nH]c(C(=O)COC(=O)CCCOc2ccccc2)c1C | -0.2% | 27.1% | 0.5% | -14.0%
COc1cc2c(=O)n(CCCC(=O)NCC3CCCO3)c(=O)n(CC(=O)c3ccc(F)cc3)c2cc1OC (centres undefined) | ? | ? | -16.5% | -4.5%
COc1ccc(C(=O)CN2CCN(S(=O)(=O)c3cccc([N+](=O)[O-])c3)CC2)cc1 | ? | 11.9% | 0.0% | 5.3%
CCc1ccc(NC(=O)CSc2nc(N)c(NC(=O)c3ccc(F)c(F)c3)c(=O)[nH]2)cc1 | 9.5% | -29.1% | -6.5% | -6.4%
SMILES | HCV inhibitor | Pf growth 48h | Pf growth 96h | AMA1-RON2 inh
Cc1ccc(NC(=O)c2cccc(S(=O)(=O)N3CCN(c4ccccc4)CC3)c2)nc1 | 12.6µM* | ? | ? | -16.6%
COc1cc(-c2nnc(CSc3nnc(N)s3)o2)cc(OC)c1OC | -10.9% | 9.8% | -15.2% | -5.3%
CC12Cc3ccc4ccccc4c3C=C1C[N+](C)(C)C2 (centres undefined) | 0.2% | . | 1.65µM* | 40.6%
CCN(CC(=O)Nc1c(F)cccc1F)C(=O)c1ccc2c(c1)S(=O)(=O)N=C1CCCCCN12 | ? | 47.1% | 32.6% | 1.4%
COc1cccc(CNc2ccc(F)c(Cl)c2)c1OC | 0.1% | . | 10.4µM* | -8.1%
COc1cccc(NC(=O)CN2C(=O)c3cccnc3Oc3ccc(Cl)cc32)c1 | ? | 13.1µM* | 1.5% | 8.9%
Cc1cc2nc3c(nc2cc1C)C1(C(=O)N(C)C)CCC3(C)C1(C)C (centres undefined) | 9.2% | ? | . | 12.3%
C[C@@H]1CN([C@H](C)CO)C(=O)c2cc(NC(=O)Nc3ccc(C(F)(F)F)cc3)ccc2O[C@H]1CN(C)S(=O)(=O)c1ccc(Cl)cc1 | ? | . | . | 7.1%
CCOC(=O)c1nnn(-c2nonc2N)c1CS(=O)(=O)c1ccccc1 | 13.9% | 1.1% | 11.7µM* | 0.0%
COP(=O)(OC)C(Nc1ccc(Cl)cc1)c1ccccc1 (centres undefined) | 5.8% | 0.0% | 0.0% | -0.9%
CCN1CCN(C(=O)CCc2ccc(S(=O)(=O)NCCc3ccccc3)cc2)CC1 | -14.8% | ? | ? | 0.3%
c1ccc(-n2nnnc2-c2cnc(-c3ccncc3)nc2-c2cccs2)cc1 | -24.0% | 10.4µM* | ? | -22.4%
O=C(c1ccco1)N1CCN(c2nc(C3CC3)nc3sc4c(c23)CCCC4)CC1 | ? | 9.28µM* | -20.8% | ?
Cc1ccc(C(=O)C(C)OC(=O)CNS(=O)(=O)c2ccc(C)cc2)cc1 (centres undefined) | 10.2% | 3.1% | 37.8% | 9.5%
O=C(Nc1ccc(NC(=O)N2CCN(c3ccccc3O)CC2)cc1)N1CCN(c2ccccc2O)CC1 | -20.0% | ? | 5.86µM* | -26.4%
CCCNC(=O)c1ccc(OC)cc1OC | 12.6% | 35.9% | 23.1% | -4.8%
COc1ccc(OC)c(CNC(=O)Cc2c(C(=O)O)[nH]c3ccccc23)c1 | 2.6% | 0.6% | 9.28µM* | -19.6%
CCc1ccc(CNC(=O)C2CC(=O)N(C3CCCC3)C2)cc1 (centres undefined) | 11.1% | -14.0% | 2.62µM* | -2.4%
CC1CCc2c(sc3ncnc(SCC(=O)N(C)C4CCS(=O)(=O)C4)c23)C1 (centres undefined) | -14.3% | . | . | 2.7%
COc1cc(/C=C2\SC(=S)N(NS(=O)(=O)c3ccc(C)cc3)C2=O)ccc1O | 6.7% | ? | 13.6% | -8.6%
Cc1cc(NC(=O)C(C)SCC(=O)N(C)CC(=O)Nc2ccc(Br)cc2C)no1 (centres undefined) | . | -16.4% | ? | -0.6%
COc1cccc(CN(C)C(=O)c2cccc(S(=O)(=O)N3CCN(Cc4ccccc4)CC3)c2)c1OC | 7.94µM* | ? | ? | 16.6%
OC(c1cccnc1)c1nc(-c2cccc(F)c2)cs1 (centres undefined) | . | . | . | -0.9%
CCC(CC)C(=O)N1N=C(c2ccc(NS(C)(=O)=O)cc2)CC1c1ccc(C)cc1 (centres undefined) | ? | ? | 5.22µM* | -10.9%
O=Cc1ccc(N2CCCC2)o1 | -0.5% | 15.4% | 17.1% | 5.5%
Cc1ncc(CO)c(/C=N/NC(=S)Nc2ccc(Cl)c(Cl)c2)c1O | 14.1µM* | ? | ? | 27.2%

Assay outcomes as filed in PubChem.
